Data on 62 compounds can be found in PubChem BioAssay AID435030 (The Scripps Research Institute Molecular Screening Center, 2010).

SMILES strings stand for the structures. Where “and” joins values, the source holds several entries; their conditions need not be identical. Equal values may be shown once. Out of some 330,000 compounds screened, about 940 (0.28%) were called active. The sample holds actives, similar compounds and a random draw of the others, so the mix is not that of the screen. Cut-off read from the data, not from the text of the source: active = inhibition above about 12%; inactive = the rest. Where a structure was tested more than once in an assay, its records may differ in their call.

This assay in a line: growth inhibition of E. coli expressing H. pylori AddAB, primary screen, AddAB inhibitor project, absorbance (AID 435030).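 Note: 0% = vehicle wells of infected cells.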 The note with it: at 11.9 µM, stronger effect = higher value.
In the case of `Cc1ccc(OCC(=O)c2cc(C)n(Cc3ccco3)c2C)c([N+](=O)[O-])n1`, the inhibition was 3.36% (inactive).

Turning to `NC(=O)C1CCN(C(=O)c2ccc3c(=O)n(Cc4cccc(Br)c4)c(=S)[nH]c3c2)CC1`, the inhibition is 1.96% (inactive).

On to `O=C(Cc1ccccc1)NNC1CC(=O)N(c2ccc(Br)cc2)C1=O` (configuration not stated), for which the inhibition is 0.17% (inactive).

Consider `O=C(Nc1cccc(S(=O)(=O)N2CCOCC2)c1)C12CC3CC(CC(C3)C1)C2`, for which the inhibition was 0.82% (inactive).

In the case of `COC(=O)c1oc2ccc(Br)cc2c1NC(C)=O`, the inhibition is -2.24% (inactive).

With `COc1ccc(CCNC(=O)/C(C#N)=C2\N=C(NC(=O)c3cccs3)c3ccccc32)cc1`, the inhibition is 3.86% (inactive).

Take `COc1ccc(Br)cc1/C=N/Nc1ccc(Cl)c(C(=O)O)c1`: the inhibition was 1.8% (inactive).

Consider `Cc1onc(NC(=O)c2ccc([N+](=O)[O-])o2)c1Br`, for which the inhibition is 9.34% (inactive).

With `COC(=O)C1(C)NC(c2ccc(F)cc2)C2C(=O)N(c3ccccc3)C(=O)C21` (configuration not stated), the inhibition is 1.16% (inactive).

For `O=C(Cc1ncc(C(F)(F)F)cc1Cl)Nc1cccc(Br)c1`, the inhibition is 0.17% (inactive).

On to `O=C(NC(Cc1ccccc1)C(=O)O)/C(=C\c1ccccc1)NC(=O)c1ccco1` (configuration not stated), for which the inhibition was 0.08% (inactive).

Turning to `CCCC(=O)OCC(=O)Nc1cc(Cl)ccc1[N+](=O)[O-]`, the inhibition was 0.77% (inactive).

`CCn1c(=S)sc2c(=O)n(CC(=O)Nc3ccc(OC)cc3)c(C)nc21`: the inhibition is 0.15% (inactive).

As to `CSC(=S)N/N=C/c1c[nH]c2ccccc12`, the inhibition was 14.4% (active).

Consider `COC(=O)N/N=C/c1c[n+]([O-])c2ccccc2[n+]1[O-]`, for which the inhibition is 89.8% (active).

Turning to `CCOCCCn1c(NN)nc2ccccc2c1=O`, the inhibition is 1.87% (inactive).

Consider `CC(C)(C)OC(=O)C1=C(CO)CS[C@@H]2[C@H](NC(=O)Cc3ccccc3)C(=O)N12`, for which the inhibition was 0.4% (inactive).

As for `O=C(CNc1ccc(F)cc1F)NC(=O)NCc1ccco1`, the inhibition is -1.79% (inactive).

With `COc1ccc(CCN=C2SCC(=O)N2Cc2ccccc2)cc1OC`, the inhibition was 1.52% (inactive).

With `O=C1Nc2cc(Cl)c(Cl)cc2N(O)N1c1cc(Cl)cc(Cl)c1`, the inhibition is -1% (inactive).

`COc1ccc(CNC(=O)C[C@H]2C[C@H](C(=O)N3CCOCC3)[C@@]3(C)c4[nH]c5cc(CCC(=O)N(C)C)ccc5c4CCN3C2=O)cc1OC`: the inhibition is -1.37% (inactive).

For the compound `Cc1noc(C)c1C(=O)OC(C)C(=O)Nc1ccc2c(c1)OCO2` (configuration not stated), the inhibition is 1.01% (inactive).

For the compound `Cc1nnc(SCCCCSc2nnc(C)c(=O)[nH]2)[nH]c1=O`, the inhibition is -1.42% (inactive).

`S=c1[nH]nc(-c2ccc(Cl)cc2)n1CC1CCCO1` (configuration not stated): the inhibition is 0.6% (inactive).

For `CCOC(=O)c1ccc(NC(=O)Cn2cnc3cc(C)c(C)cc32)cc1`, the inhibition was 21% (active).

In the case of `Cc1ccc(Cl)cc1NC(=S)N(CCN(C)C)Cc1cccs1`, the inhibition is 4.63% (inactive).

Turning to `Cc1nn(C)c(C)c1Sc1ccccc1N`, the inhibition is -0.51% (inactive).

In the case of `Cc1cc(C)cc(C(=O)NC2C(=O)N3C(C(=O)O)=C(CSc4nnc(C)s4)CSC23)c1` (configuration not stated), the inhibition is -1.61% (inactive).

`COc1ccc(N2CCN(S(=O)(=O)CCNC(=O)C34CC5CC(CC(C5)C3)C4)CC2)cc1`: the inhibition was 3.21% (inactive).

For the compound `O=c1ccc2c(-c3ccccc3S(=O)(=O)O)c3ccc(O)c(O)c3oc-2c1O`, the inhibition is 22.5% (active).

For `O=[N+]([O-])c1ccc(N=Cc2c(O)ccc3ccccc23)cc1`, the inhibition was 39.5% (active).

Take `CC(=O)Nc1ccc(CN2CCN(Cc3ccc(F)c(F)c3)C(CCO)C2)cc1` (configuration not stated): the inhibition was 2.22% (inactive).

For the compound `O=C(NCC1CCCO1)/C(=C/c1ccc(Cl)cc1)NC(=O)c1ccccc1` (configuration not stated), the inhibition is 3.87% (inactive).

Consider `O=c1oc2c(Cl)cc(Cl)cc2cc1-c1nnc(Nc2ccccc2F)s1`, for which the inhibition is -1.06% (inactive).

As for `CCn1cc(CN2CCN(CC(C)(C)C)C(CCO)C2)c2ccccc21` (configuration not stated), the inhibition is -1.04% (inactive).

As for `O=C(N/N=C\c1ccc(-c2ccc(Cl)c(Cl)c2)o1)C(=O)N1CCCC1`, the inhibition is -0.96% (inactive).

Consider `CSCCC(NC(=O)c1cc([N+](=O)[O-])cc([N+](=O)[O-])c1)c1nc2ccccc2[nH]1` (configuration not stated), for which the inhibition was 2.67% (inactive).

As for `O=C(CCCN1C(=O)CCC1=O)Nc1ccc(Cl)c(C(F)(F)F)c1`, the inhibition was 2.75% (inactive).

For `Cc1cccc(NC(=O)c2ccc([N+](=O)[O-])o2)c1`, the inhibition was 38.2% (active).

As to `CC(C)C[C@H]1CN=C(Nc2ccccc2)N1CC1CCCCC1`, the inhibition was 2.92% (inactive).

For the compound `COc1cccc(C(=O)N2CCC(n3nccc3NC(=O)C3CCOC3)CC2)c1` (configuration not stated), the inhibition was 0.08% (inactive).

On to `COc1c(N2CCN(C(=S)Nc3ccccc3F)C(C)C2)c(F)cc2c(=O)c(C(=O)O)cn(C3CC3)c12` (configuration not stated), for which the inhibition is 99.7% (active).

Turning to `CC(C)(C)SCCSC1=CC(=O)CC(c2ccccc2)C1` (configuration not stated), the inhibition is 0.25% (inactive).

With `O=C(C1=C(O)C(=O)N(CCOCCO)C1c1ccccn1)c1cccs1` (configuration not stated), the inhibition was -0.51% (inactive).

`CS(=O)(=O)N(CC(=O)Nc1ccc(Cl)c(Cl)c1)C1CCCCC1`: the inhibition is -0.7% (inactive).

`CCCCOc1ccc(Cl)cc1CSc1nncn1N`: the inhibition is 0.43% (inactive).

Take `Oc1cccc(/C=N/Nc2ccc(Cl)nn2)c1O`: the inhibition is 13.3% (active).

With `CCCc1nnc(SCC(=O)Nc2ccc(C(=O)OCC)cc2)o1`, the inhibition was 2.66% (inactive).

On to `CCn1c(/C=C/Nc2ccccc2)[n+](CC)c2ccc(C(=O)OCC(F)(F)F)cc21`, for which the inhibition was -1.7% (inactive).

Take `COc1ccc(CC(=O)Nc2c(C(N)=O)oc3ccccc23)cc1`: the inhibition is 2.54% (inactive).

On to `CCC1CO/C(=C(\C(=C(Cl)Cl)N2CCOCC2)[N+](=O)[O-])N1` (configuration not stated), for which the inhibition was 0.26% (inactive).

Take `COC(=O)c1cc(S(=O)(=O)Nc2ccc(C)c(F)c2)c[nH]1`: the inhibition was 2.73% (inactive).

As to `C=CC1=C(C(=O)O)N2C(=O)[C@@H](NC(=O)/C(=N\OCC(=O)O)c3csc(N)n3)[C@H]2SC1`, the inhibition was 99.5% (active).

Regarding `CC(=O)Nc1ccc(NC(=O)CC2CCCC2)cc1`, the inhibition was 3.59% (inactive).

Regarding `Cc1ccc(C(=O)N/C(=C\c2cccs2)C(=O)NCCc2ccccn2)cc1C`, the inhibition was -1.59% (inactive).

For the compound `Cn1ccc(=Nc2ccc(NC(=O)c3ccc(N=c4ccn(C)c5ccc([N+](=O)[O-])cc45)cc3)cc2)cc1`, the inhibition was 95.1% (active).

For `CCOc1cc(S(=O)(=O)NCc2ccc3c(c2)OCO3)ccc1F`, the inhibition is 1.89% (inactive).

`CO/N=C(\C(=O)N[C@@H]1C(=O)N2C(C(=O)O)=C(COC(C)=O)CS[C@H]12)c1csc(N)n1` (stereo in doubt): the inhibition is 98.8% (active) and 99.7% (active) and -0.42% (inactive).

For the compound `Cn1nnc2cc(C(=O)NCCC3=CCCCC3)ccc21`, the inhibition is 0% (inactive).

As to `O=C(OCC1O[C@@H](OC(=O)c2cc(O)c(O)c(O)c2)[C@@H](OC(=O)c2cc(O)c(O)c(O)c2)[C@@H](OC(=O)c2cc(O)c(O)c(O)c2)[C@@H]1OC(=O)c1cc(O)c(O)c(O)c1)c1cc(O)c(O)c(O)c1` (some centres not stated), the inhibition is 27.8% (active).

Regarding `CCOC(=O)N1CCC(Nc2c(NCCCN3CCN(c4ccc(OC)cc4)CC3)c(=O)c2=O)CC1`, the inhibition is 2.85% (inactive).

For the compound `O=C(O)c1cccc(NC(=S)N/N=C/c2c[nH]c3ccccc23)c1`, the inhibition is 3.31% (inactive).

For orientation: inhibition means the change of the read-out against control, counted positive when it falls.
